LMP1 NFkB inh: Epstein-Barr LMP1 NF-kappaB reporter inhibition; 350,000 tested, 0.69% active; LMP1-induced NF-kappaB luciferase reporter cells, luminescence; inhibition, % at 12.5 µM; AID 504558; in the data active = inhibition above about 41%; inconclusive = no clear call, values can overlap the other calls;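 note: 0% = neutral control wells and 100% = reference inhibitor control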
TWEAK-Fn14 inh: blocks TWEAK-Fn14 interaction in a reporter cell assay; inhibition, % at 10 µM; TWEAK-stimulated Fn14 reporter cells, luciferase luminescence, 8 h; 360,000 tested, 2% active; in the data active = inhibition above about 50%
TROY NFkB inh: TROY signaling inhibition. 360,000 tested, 0.98% active. inhibition, % at 10 µM. AID 1347056. Q293 LMP1-TROYcd NF-kB luciferase reporter, 4 h;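 active = compounds whose plate-normalised and pattern-corrected inhibition of the luciferase reporter signal at the single screening dose is 50% or more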
HSP90 refold inh: blocks HSP90-mediated luciferase refolding in reticulocyte lysate | Rabbit reticulocyte lysate, luciferase refolding luminescence, 3 h | inhibition, % at 5.6 µM | 290,000 tested, 0.91% active;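 active = inhibition above the screen-wide mean plus 3 SD, computed separately per campaign, cut at about 16% in these data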;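 note: 0% = DMSO wells and 100% = 60 µM geldanamycin wells; inhibitors lower the luminescence because luciferase stays unfolded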
HSF1 inhib: HSF1 inhibition. activity change, negative = inhibition, % at 7.5 µM (by protocol). NIH3T3-HGL HSE-luciferase, MG132-induced, luminescence 8 h; active compounds read low. AID 2098. 300,000 tested, 0.77% active;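 active = more than half of replicate wells show activity change below -50%, luminescence cut by over half; inconclusive = some wells, but at most half, below -50%; inactive = no replicate well below -50%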;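 note: luciferase reports HSF-1 transcriptional activity via heat shock element; 0% = median of DMSO wells and -100% = zero luminescence signal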
HSF1 activator: increases HSF-1 driven luciferase reporter signal. NIH3T3-HGL HSF-1 luciferase reporter, MG132, 8 h; 100% = twice DMSO control signal. activation, % at 9 µM. 300,000 tested, 1.7% active. AID 504408;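 active = mean replicate activation of at least 50% with a set share of replicates each reaching 50%; inconclusive = only one of those two conditions met; inactive = mean below 50% and too few replicates reaching it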;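 note: 0% = median of the neutral control wells and 100% = twice that signal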
HSP90 inh confirm: HSP90 inhibition, confirmation assay. shares compounds with HSP90 refold inh. inhibition, % at 5.9 µM. AID 1846. 2,300 tested, 64% active. rabbit reticulocyte lysate, luciferase refolding luminescence, 3 h; in the data active = inhibition above about 18%;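 note: 0% = vehicle wells and 100% = reference inhibitor wells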
FLuc counter: firefly luciferase inhibition, HSP90 counter-screen; shares compounds with HSP90 refold inh; purified native firefly luciferase, luminescence; inhibition, % at 5.9 µM; 2,300 tested, 48% active; AID 1847;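 active = inhibition above the mean inhibition of all tested sample wells plus 3 SD, cut at about 10% in these data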;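 note: 0% = DMSO with luciferase and 100% = wells lacking luciferase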
Target sequence (P08659 whole entry, looked up): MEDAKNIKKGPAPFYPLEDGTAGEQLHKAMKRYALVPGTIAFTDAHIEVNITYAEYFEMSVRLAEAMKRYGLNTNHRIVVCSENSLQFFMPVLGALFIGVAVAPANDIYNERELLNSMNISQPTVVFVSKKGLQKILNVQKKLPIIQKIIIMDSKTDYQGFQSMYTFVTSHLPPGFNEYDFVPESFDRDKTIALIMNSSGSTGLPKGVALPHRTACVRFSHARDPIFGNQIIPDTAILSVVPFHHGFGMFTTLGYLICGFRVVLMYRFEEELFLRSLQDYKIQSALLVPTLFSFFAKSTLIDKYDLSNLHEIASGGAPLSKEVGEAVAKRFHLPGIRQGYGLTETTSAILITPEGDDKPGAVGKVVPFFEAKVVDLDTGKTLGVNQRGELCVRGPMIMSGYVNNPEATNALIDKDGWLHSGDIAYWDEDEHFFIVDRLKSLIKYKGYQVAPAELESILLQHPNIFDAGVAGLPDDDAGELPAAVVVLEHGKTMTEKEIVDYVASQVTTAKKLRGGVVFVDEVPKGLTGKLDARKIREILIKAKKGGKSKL
Active calls of the source: *; ? = inconclusive; . = no result given. Sampled rows, rich in hits. Any-hit rate of the full collection: about 4.7%.

SMILES	LMP1 NFkB inh	TWEAK-Fn14 inh	TROY NFkB inh	HSP90 refold inh	HSF1 inhib	HSF1 activator	HSP90 inh confirm	FLuc counter
CCOc1cccc(Cc2c[nH]c(=O)[nH]c2=O)c1	-2	-2	19	.	.	.	.	.
CCc1nc2ccc(C(=O)NCCN3CCOCC3)cn2c1N(CC)CCOC	.	-11	-18	.	.	.	.	.
COc1cccc(-c2cccc(-c3nc(C(=O)NCc4ccc(Oc5ccccc5)cc4)cc4c3[C@H](CCO)N(S(=O)C(C)(C)C)C4)c2)c1 (stereo not given in full)	.	-7	2	.	.	.	.	.
COc1cc(C(O)c2nc(-c3ccncc3)cs2)ccc1F (stereo not given)	.	13	12	.	.	.	.	.
O=C(O)COc1ccccc1/C=N/NC(=O)c1cc(-c2ccc(F)cc2)nc2ccccc12	7	-8	-17	17*	-9	-24	25*	8
NC(Cc1ccccc1)c1csc(NC(=O)c2cccc(OC(F)(F)F)c2)n1 (stereo not given)	.	6	-6	.	.	.	.	.
COc1ccc(-c2cc(=O)c3c(O)c(OC)c(O)cc3o2)cc1	-13	54*	3	20*	19	23	46*	41*
O=C(O)c1ccc(/C=C/C(=O)c2ccc3c(c2)OCCCO3)cc1	-2	17	-28	51*	-12	4	65*	-4
CCCCN(C=O)c1c(CC)nc2c(OCC(=O)N3CCOCC3)cccn12	.	2	3	.	.	.	.	.
OC(Cc1ccccc1)c1ncc(-c2ccc3ccccc3c2)[nH]1 (stereo not given)	.	6	-6	.	.	.	.	.
N#Cc1nc(-c2cccc3ccccc23)oc1N1CCCCC1	-30	-57	-50	21*	20	26	0	-12
CCCC#Cc1ccc2c(c1)O[C@H](CN(C)S(=O)(=O)c1cccc(OC)c1)[C@H](C)CN([C@H](C)CO)S2(=O)=O	8	22	12	.	.	.	.	.
Cc1ccc(NC(=O)CSCC(=O)N(C)Cc2c(F)cccc2Cl)cc1	-6	23	14	.	.	.	.	.
Cc1ccc(C2NC(=O)NC3=C2CCc2ccccc23)cc1 (stereo not given)	-3	79*	69*	23*	.	.	52*	67*
CN(Cc1ccccc1)Cc1ccccc1C(O)c1ccccc1 (stereo not given)	-11	5	-7	.	.	.	.	.
CN=c1scc(C)n1/N=C/c1ccc(O)c(O)c1O	4	21	-48	-2	-11	9	.	.
CCOC1=C2[C@@H](CN(S(=O)(=O)c3ccc(C)cc3)[C@H]2c2cccc3ccccc23)[C@H]2C(=O)NC(=O)[C@H]2C1	.	23	15	.	.	.	.	.
C=CCN=c1scc(-c2ccco2)n1/N=C/c1ccc(O)c(O)c1O	-46	48	-7	17*	9	10	25*	-22
Cc1cc(C(=O)N2CCc3ccccc32)n(-c2ccccc2)n1	-7	5	12	4	-7	-1	.	.
CN1N=C2c3ccccc3CCCC2C1c1ccc(F)cc1 (stereo not given)	-24	25	11	18*	8	38	-6	-26
CCCc1ccc(OCc2ccc(C(=O)N/N=C/c3cccnc3)o2)cc1	-32	-21	0	36*	18	13	26*	-15
O=C(O)c1ccc(N/N=C/c2ccc3nccnc3c2)cc1	82*	102*	54*	92*	-81*	-85	92*	85*
CC(=O)N(/N=C1\Sc2ccccc2C1=O)c1ccc(C)cc1C	14	91*	38	41*	-86*	-89	79*	58*
COc1cccc(-c2cc(C(=O)N3CCOCC3)no2)c1	-11	-46	-16	18*	23	61*	19*	-4
COc1cc(-c2c(CCO)sc3ccccc23)cc(OC)c1OC	.	17	11	.	.	.	.	.
CC1CN(C(=O)COC(=O)c2ccc(C#N)cc2)CC(C)O1 (stereo not given)	-2	18	6	48*	2	5	-2	-4
CC1CCN(CC(C)OC(=O)c2ccc3c(c2)OCCO3)CC1 (stereo not given)	6	-3	-36	-1	-2	11	.	.
Cc1nc2cc(NC(=O)Nc3ccccc3Cl)ccc2n1C	14	59*	34	32*	-7	16	59*	38*

High-throughput results as filed in PubChem.
